# Assay results published in the supplement of paper PMC7595190.
# Values without a mark were called inactive.
# System: MV4-11
# Test: CellTox Green cytotoxicity fluorescence relative to DMSO vehicle (fold of vehicle RFU); higher = more cell death (loss of membrane integrity), active = 2 or more
# Experimental: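 Paediatric AML cell lines (MV4-11, CMK, Kasumi-1; 4x10^4 cells/well, 96-well) treated with single compounds from the Selleckchem apoptosis library at 0.01, 0.1 and 1 µM. Cytotoxicity was read with CellTox Green (RFU, Ex 485/Em 520) at 24, 48 and 72 h and normalised to the 0.1% DMSO vehicle. Normalised RFU >= 2 was taken as a successful, cell-killing treatment.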
structure (smiles),measurement,setting,value
COc1cc([C@@H]2c3cc4c(cc3[C@H](O)[C@H]3COC(=O)[C@@H]23)OCO4)cc(OC)c1OC [Picropodophyllin],CellTox Green cytotoxicity fluorescence,"0.01 µM, 24 h",0.934
same,CellTox Green cytotoxicity fluorescence,"0.01 µM, 48 h",0.932
same,CellTox Green cytotoxicity fluorescence,"0.01 µM, 72 h",0.939
same,CellTox Green cytotoxicity fluorescence,"0.1 µM, 24 h",0.922
same,CellTox Green cytotoxicity fluorescence,"0.1 µM, 48 h",0.924
same,CellTox Green cytotoxicity fluorescence,"0.1 µM, 72 h",0.931
same,CellTox Green cytotoxicity fluorescence,"1 µM, 24 h",1.28
same,CellTox Green cytotoxicity fluorescence,"1 µM, 48 h",2.6 (active)
same,CellTox Green cytotoxicity fluorescence,"1 µM, 72 h",3.18 (active)
